Pf growth 48h = P. falciparum growth inhibition at 48 hours (one generation) | 310,000 compounds, 5.9% hits | P. falciparum luciferase growth in erythrocytes, 48 h | Potency, µM (series often up to 28.7 µM), actives largely listed as inhibitors
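First compound was added to culture medium, then infected red cells at 0.1% parasitemia and 2% hematocrit (final). After incubation at 37 C under 5% CO2, luciferase detection reagent was dispensed and light output recorded.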
CHX counter = counter-screen for Shiga toxin inhibitors: cycloheximide protein synthesis inhibition | cell reporter, cycloheximide protein synthesis inhibition counterscreen | max response, % | 300,000 compounds, 12% hits | AID 2314; in the data active means max response mostly above about 13%, no sharp cut-off; inactive means mostly below about 14%; further: read at 38.3 µM for the half of the compounds with a filed dose
Giardia FBPA inh = inhibitors of Giardia lamblia fructose-1,6-bisphosphate aldolase. purified Giardia FBPA. 290,000 compounds, 0.71% hits. A8B2U2. AID 2451. Potency, µM (titrated, usually from 59.6 µM), hits mostly inhibitors; further: nearly all actives have a fitted effect of over 55% in size
Target sequence (A8B2U2 whole entry, looked up): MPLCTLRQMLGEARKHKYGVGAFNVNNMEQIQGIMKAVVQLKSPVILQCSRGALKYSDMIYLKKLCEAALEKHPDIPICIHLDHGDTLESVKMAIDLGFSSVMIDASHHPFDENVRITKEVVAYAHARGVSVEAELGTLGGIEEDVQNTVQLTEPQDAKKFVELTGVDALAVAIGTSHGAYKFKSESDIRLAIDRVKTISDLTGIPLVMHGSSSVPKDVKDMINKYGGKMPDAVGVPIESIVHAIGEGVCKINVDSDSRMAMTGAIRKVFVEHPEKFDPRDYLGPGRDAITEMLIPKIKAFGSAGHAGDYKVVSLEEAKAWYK
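40 nM FBPA preincubated 10 min at RT with compound (up to 57.5 uM final), then substrate plus GAPDH/TPI/NAD/arsenate coupling and diaphorase/resazurin added. Fluorescence read after 20 min at RT, 525/598 nm.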
Pf growth 96h = P. falciparum growth inhibition at 96 hour, primary screen for plastid delayed-death inhibitors; P. falciparum luciferase reporter growth, 96 h; Potency, µM (top dose mostly 28.7 µM), most hits filed as inhibitors; AID 504834; 320,000 compounds, 6.9% hits
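Two-generation exposure (96 h) targets delayed-death phenotype. Reporter parasites carrying integrated firefly luciferase, in red cells at 2% hematocrit and 0.05% parasitemia final, kept at 37 C, 5% CO2; luminescence loss indicates inhibition.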
NS1 inh = blocks influenza NS1 protein function. Potency, µM (titrated, usually from 46.1 µM). 270,000 compounds, 0.4% hits; calls by dose curve; further: actives are rising curves; nearly all actives have a fitted effect of over 50% in size
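A cell-based growth assay was used: compounds that relieve NS1-induced slow growth of budding yeast raise OD600. Assay medium was yeast nitrogen base with ammonium sulphate and -URA supplement, pH 6.0, with 2% galactose.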
Shiga inhibitor = blocks Shiga toxin action in Vero cells. Vero cells, Shiga toxin protein synthesis inhibition reporter. 290,000 compounds, 9.2% hits. inhibition, % at 38.7 µM; in the data active means inhibition mostly above about 28%, no sharp cut-off; inactive means mostly below about 43%
Large screens that a line does not name were inactive; ! = not active in a repeat. The list is not random: actives were taken first. Their share in the collection is about 21%. Unless noted, the call rests on the fitted dose curve; in most records, active means well fitted curve in the direction sought with a large enough effect; inconclusive means small, poorly fitted or top-dose-only effect, or another doubt; inactive means no such curve, though single readings can be large; an effect the other way counts as inactive or inconclusive.

[S-]C(=Nc1ccc(Cl)cc1)N[n+]1ccccc1	CHX counter 30, Shiga inhibitor 37
O=C(Nc1ccc2c(c1)OCCO2)c1ccc2nccnc2c1	CHX counter 33 (no result: Pf growth 96h)
Cc1cc(NC(=O)c2cc3n(n2)C(C(F)(F)F)CC(c2ccco2)N3)no1 (stereo unspecified)	Pf growth 96h 10.4µM (no result: Pf growth 48h)
CCN(CC)c1ccc(C(=O)NNC(=O)CCl)cc1	Pf growth 48h 6.57µM, CHX counter 31.5, Giardia FBPA inh inconclusive, Pf growth 96h inconclusive (no result: NS1 inh)
O=C(Nc1nc(-c2ccc(Cl)s2)cs1)c1ccccc1	CHX counter 41.9, Pf growth 96h 9.28µM (no result: Pf growth 48h)
CCNC(=S)NNC(=O)CCc1nc2cc(Cl)ccc2n(Cc2ccccc2)c1=O	Pf growth 48h inconclusive, Pf growth 96h 5.9µM (no result: Giardia FBPA inh)
Cc1ccc(NC(NC(=O)c2cccnc2)C(Cl)(Cl)Cl)cc1 (stereo unspecified)	Pf growth 96h 13µM
C/C(=C/C(=O)N1CCc2ccccc21)C(=O)O	Pf growth 96h inconclusive
CN(Cc1ccccc1)C(=O)CCC(=O)N(C)Cc1ccccc1	CHX counter 32, Shiga inhibitor 113 (no result: Pf growth 96h)
CN(C1CCCCC1)S(=O)(=O)c1ccc2c(c1)c(=O)c(C(=O)NCCN1CCCC1)cn2C	Pf growth 96h inconclusive (no result: Pf growth 48h)
O=C(c1cccc([N+](=O)[O-])c1)N1CCCC(C(=O)N2CCCCC2)C1 (stereo unspecified)	none
O=C1N/C(=C/c2ccc(Br)s2)C(=O)N1c1ccccc1	CHX counter 16, Shiga inhibitor 65
COc1ccc(C(=O)Nc2ccc(NC(=O)C3CC3)cn2)cc1	Giardia FBPA inh inconclusive, Pf growth 96h inconclusive
COc1ccc(C(CNC(=O)C(=O)NC2CCCCC2)N2CCN(C)CC2)cc1 (stereo unspecified)	none (no result: CHX counter, Giardia FBPA inh, NS1 inh, Shiga inhibitor)
COc1ccc(-c2cc(C(=O)N/N=C/c3ccc(OC)c(COCC(F)(F)C(F)F)c3)c3ccccc3n2)c(OC)c1	Pf growth 48h 1.47µM, Pf growth 96h 6.57µM, NS1 inh inconclusive
CCOc1ccccc1CNCCNCC(C)O (stereo unspecified)	Pf growth 96h 9.3µM
O=C(Nc1ccccc1)Nc1nnc(-c2ccccc2)o1	Pf growth 96h inconclusive
CCOc1ccc(OCCC(=O)OCC(=O)Nc2cc(OCC)c(N3CCOCC3)cc2OCC)cc1	Pf growth 48h inconclusive (no result: CHX counter, Giardia FBPA inh, NS1 inh, Shiga inhibitor)
COc1ccc(C(=O)NCCCOc2cccnc2)cc1OC1CCN(C(C)=O)CC1	none (no result: Giardia FBPA inh)
Cc1ccc(-c2csc(NC(=O)CSc3nc4ccccc4c(=O)n3CCCN(C)C)n2)cc1	Pf growth 48h inconclusive, Pf growth 96h inconclusive (no result: NS1 inh)
CC(=O)Nc1ccc(NC(=O)[C@@H](NC(=O)c2ccccc2F)C(C)C)cc1	none
COc1cc(Cl)ccc1OCc1cc(C(=O)NCC(C)(C)N2CCOCC2)no1	CHX counter 43, Shiga inhibitor 50
COC(c1ccccc1)c1nnc(CCC(=O)N(C)C(C2CC2)C2CC2)o1 (stereo unspecified)	CHX counter 50.2, Shiga inhibitor 83.8
O=C(Nc1ccc(Cl)c(Cl)c1)C1=Cc2ccccc2OC1	CHX counter 43, Pf growth 96h inconclusive, Shiga inhibitor 66 (no result: Pf growth 48h)
O=C(O)c1ccc(N/N=C/C(Br)=C/c2ccccc2)cc1	CHX counter 25.3
CCN1C(=NCCN2CCOCC2)N[C@@H](c2ccccc2)C(C(=O)OC)=C1C	Pf growth 96h 1.07µM!
CC(=O)N1c2ccc(S(=O)(=O)NCC3CCC(C(=O)NC4CCCCC4C)CC3)cc2CC1C (stereo unspecified)	Pf growth 48h inconclusive, Pf growth 96h inconclusive
CC(=O)[C@]1(O)CC[C@@H]2[C@H]3C[C@@H](C)C4=CC(=O)CC[C@@]4(C)C3[C@@H](O)C[C@]21C (stereo partly specified)	none (no result: Pf growth 48h, CHX counter, Giardia FBPA inh, Pf growth 96h, Shiga inhibitor)
CC1(C)SC2C(N3C(=O)C(c4ccccc4)NC3(C)C)C(=O)N2C1C(=O)O (stereo unspecified)	Giardia FBPA inh inconclusive (no result: CHX counter, NS1 inh, Shiga inhibitor)
CC1=C(C)C[C@@]23CCCN2C(=O)CCC[C@H]3C1	none (no result: Pf growth 48h, Pf growth 96h, NS1 inh)
CC(C)n1cc(/C(N)=N/O)c(=O)n(Cc2ccccc2)c1=O	Pf growth 96h inconclusive
COc1ccc(/C=C/c2ccc3c(Br)ccc(O)c3n2)cc1	CHX counter 39, Shiga inhibitor 94
CC(NS(=O)(=O)c1ccc(F)cc1)C(=O)Nc1ccc2c(c1)OCCO2 (stereo unspecified)	CHX counter 11 (no result: Giardia FBPA inh)
CNC(=O)c1nn(-c2ccccc2)ccc1=O	none
CN(Cc1ccc2nonc2c1)Cc1nc(Cc2cccc(F)c2)no1	Pf growth 48h inconclusive, Pf growth 96h 13µM
Cn1cc(S(=O)(=O)N2CCOCC2)cc1C(=O)Nc1ccc(Cl)cc1	Pf growth 96h 7.4µM, Shiga inhibitor 39
COCc1ccc(C(=O)NC2CCCN(Cc3ccccc3F)C2)o1 (stereo unspecified)	Pf growth 96h inconclusive (no result: Giardia FBPA inh)
CCCn1c(Cc2ccccc2)nnc1SC(C)C(=O)NC1CC1 (stereo unspecified)	Pf growth 48h inconclusive (no result: CHX counter, Giardia FBPA inh, NS1 inh, Shiga inhibitor)
CCc1ccc(NCc2nc(-c3ccccc3)no2)cc1	CHX counter 31, Shiga inhibitor 47
O=C(c1cc2cc(Cl)cc(Cl)c2oc1=O)N1CCOCC1	Pf growth 96h 8.3µM
CCOc1ccc(C(=O)N2CCCC2)cc1	Pf growth 96h inconclusive
CCn1c(C)nc2cc(C(=O)NNC(=S)Nc3ccc(Cl)cc3)ccc21	CHX counter 22, Pf growth 96h inconclusive
COc1ccc(NC(=O)CC(C)NCCCN2CCCC2=O)cc1 (stereo unspecified)	Giardia FBPA inh inconclusive
CSCC[C@H](N)C(=O)N[C@@H](CCCN=C(N)N)C(=O)N[C@@H](CC(C)C)C(=O)N[C@@H](Cc1ccccc1)C(=O)N[C@H](C(=O)O)C(C)C	none (no result: Pf growth 48h, Pf growth 96h, NS1 inh)
COc1ccc(CC(=O)Nc2ccc(C(N)=O)cc2)cc1	NS1 inh inconclusive
O=C(O)/C=C/C(=O)Nc1nccs1	Pf growth 48h inconclusive, Pf growth 96h inconclusive
O=C(O)CCn1cnc2c(=S)nc[nH]c21	none (no result: Pf growth 48h, CHX counter, Giardia FBPA inh, Pf growth 96h, Shiga inhibitor)
Brc1ccccc1-n1nnc(-c2ccnc3ccccc23)n1	CHX counter 19, Pf growth 96h inconclusive
COc1cc(NC(=O)COC(=O)CSc2cc(C)ccc2C)c(C)cc1[N+](=O)[O-]	none
Fc1cccc(Nc2ncnc3c2cnn3-c2ccccc2)c1	CHX counter 30.2, Shiga inhibitor 79.8
Cc1cc(OCC(=O)NC(C)(C)C)ccc1Cl	CHX counter 51, Shiga inhibitor 22
C[C@@H](C(=O)Nc1nc(-c2ccccn2)cs1)N1C(=O)C2CCCCC2C1=O (stereo partly specified)	Giardia FBPA inh inconclusive, Pf growth 96h 12µM (no result: Pf growth 48h)
COc1cccc(CNC(=O)COC(=O)CCc2cc(OC)c(OC)c(OC)c2)c1	none (no result: CHX counter, Giardia FBPA inh, NS1 inh, Shiga inhibitor)
COc1ccc(C(CCN2CCCC2)c2c(O)cc(OC)cc2OC)cc1 (stereo unspecified)	Pf growth 48h inconclusive, Pf growth 96h 2.9µM, NS1 inh inconclusive
CC1CCCCN1C(=S)NC(=O)c1ccco1 (stereo unspecified)	none (no result: CHX counter, Giardia FBPA inh, NS1 inh, Shiga inhibitor)
CCOc1ncccc1C(=O)OCC(=O)N(CC(C)C)c1c(N)n(Cc2ccccc2)c(=O)[nH]c1=O	Pf growth 48h inconclusive (no result: CHX counter, Giardia FBPA inh, NS1 inh, Shiga inhibitor)
Cc1ccsc1C(=O)N(C)CC(=O)Nc1ccccc1Br	none (no result: CHX counter, Giardia FBPA inh, NS1 inh, Shiga inhibitor)
CC(=O)Nc1ccc(S(=O)(=O)N2CCN(c3cc(C)nc4ccccc34)CC2)cc1	Pf growth 48h inconclusive, Pf growth 96h inconclusive
COc1ccccc1C1(CC(=O)Nc2nccs2)CCOC(C(C)C)C1 (stereo unspecified)	Pf growth 48h inconclusive, Pf growth 96h 13µM
COC(=O)CSc1nc2sc3c(c2c(=O)n1-c1ccc(OC)cc1)CCN(C)C3	Pf growth 48h 6.6µM, Giardia FBPA inh inconclusive, Pf growth 96h 5.2µM
COC(=O)C[C@H]1c2ccccc2C2=C(C[C@@H](C)[C@H]3C(=O)N(c4ccccc4)C(=O)[C@@H]23)N1C(=O)OC	none (no result: Pf growth 48h, CHX counter, Pf growth 96h, NS1 inh, Shiga inhibitor)
O=C(N/N=C/c1cccs1)c1ccc2nc[nH]c2c1	none (no result: NS1 inh)
